Structures can show the parent of a compound that is named as a salt.
Tests used:
[1] = tested on: Staphylococcus aureus MW2 delta-mecA (mecA-); assay: normalized GFP fluorescence (growth of mecA- strain) (fraction of control range); higher = more growth of mecA- strain; details: compound concentration: 150 uM; cefoxitin: subinhibitory; fluorescent label: GFP
In short: (§1)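 A 1:1 mix of pre-induced S. aureus MW2 cells, DsRed-labeled with the gene and GFP-labeled without it, was grown in LB with a daily-set subinhibitory antibiotic dose on 150 μM compound (1.5% DMSO) in 1536-well plates, single replicate. Growth lasted 20 h at 37 °C, 90% humidity, without shaking, and DsRed (540/590) and GFP (485/520) were then read. Channels were scaled per plate to single-strain control medians, and plates with high untreated ratios and rows with DsRed/GFP >10 were removed.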

[2] = tested on: Staphylococcus aureus MW2 (mecA+); assay: normalized DsRed fluorescence (growth of mecA+ strain) (fraction of control range); higher = more growth of mecA+ strain; details: compound concentration: 150 uM; cefoxitin: subinhibitory; fluorescent label: DsRed
In short: as §1

Row | Compound | normalized GFP fluorescence [1] | normalized DsRed fluorescence [2]
1 | O=C(/C=C/c1cccc(S(=O)(=O)Nc2ccccc2)c1)NO [Belinostat (PXD101)] | 0.364 | 1.16
2 | CC1(C)S[C@@H]2[C@H](NC(=O)[C@H](C(=O)O)c3ccsc3)C(=O)N2[C@H]1C(=O)O | 0.468 | 0.864
3 | CCCNC(C)C(=O)Nc1ccccc1C (stereo not given) | 0.223 | 0.919
4 | O=NN(CCCl)C(=O)NCCCl | 0.549 | 0.898
5 | Clc1ccc2nsnc2c1NC1=NCCN1 [Tizanidine HCl] | 0.539 | 0.515
6 | COc1ccc2c(c1)C(=O)N(CCc1ccc(S(=O)(=O)NC(=O)NC3CCCCC3)cc1)C(=O)C2(C)C [Gliquidone] | 0.017 | 0.134
7 | CC(=O)[C@H]1CC[C@H]2[C@@H]3CCC4=CC(=O)CC[C@]4(C)[C@H]3CC[C@]12C | 0.278 | 0.415
8 | CN(C)CCCOc1nn(Cc2ccccc2)c2ccccc12 | 0.19 | 1.11
9 | CN1C2CCCC1CC(NC(=O)c1nn(C)c3ccccc13)C2 (stereo not given) | 0.718 | 0.441
10 | CC(=O)N(CC(O)CO)c1c(I)c(C(=O)NCC(O)CO)c(I)c(C(=O)NCC(O)CO)c1I (stereo not given) | 0.415 | 0.849
11 | CC(=O)OCC(=O)[C@@]12OC(C)(C)O[C@@H]1C[C@H]1[C@@H]3C[C@H](F)C4=CC(=O)C=C[C@]4(C)[C@@]3(F)[C@@H](O)C[C@@]12C | 0.439 | 0.736
12 | NCCc1c[nH]cn1 | 0.621 | 0.661
13 | O=P(O)(O)C(O)(Cc1cccnc1)P(=O)(O)O [Risedronic acid (Actonel)] | 0.68 | 0.671
14 | C[N+](C)(C)CCOC(N)=O | 0.245 | 0.816
15 | O.O.O.O.O=C([O-])CC(O)(CC(=O)[O-])C(=O)[O-].[Li+].[Li+].[Li+] | 0.18 | 1.09
16 | COc1ccc2[nH]c([S@@+]([O-])Cc3ncc(C)c(OC)c3C)nc2c1 | 0.281 | 1.15
17 | CCOC(=O)[C@H](CCc1ccccc1)N[C@@H](C)C(=O)N1Cc2ccccc2C[C@H]1C(=O)O | 0.324 | 0.737
18 | CC1(C)O[C@@H]2C[C@H]3[C@@H]4CCC5=CC(=O)CC[C@]5(C)[C@@]4(F)[C@@H](O)C[C@]3(C)[C@]2(C(=O)CCl)O1 | 0.195 | 0.844

Row | Compound | normalized GFP fluorescence [1] | normalized DsRed fluorescence [2]
19 | CN1CCCN=C1COC(=O)C(O)(c1ccccc1)C1CCCCC1 (stereo not given) | 0.399 | 0.63
20 | CCN1CCC[C@H]1CNC(=O)c1cc(S(N)(=O)=O)ccc1OC [Levosulpiride (Levogastrol)] | 0.447 | 0.695
21 | CC(C)c1ccc2oc3nc(N)c(C(=O)O)cc3c(=O)c2c1 | 0.212 | 0.319
22 | NC[C@@H]1O[C@@H](O[C@H]2[C@H](O)[C@@H](O[C@H]3O[C@H](CO)[C@@H](O)[C@H](N)[C@H]3O)[C@H](N)C[C@@H]2N)[C@@H](O)[C@H](O)[C@H]1O | 0.472 | 0.795
23 | NC[C@@H]1O[C@H](O[C@H]2[C@@H](O)[C@H](O[C@@H]3[C@@H](O)[C@H](N)C[C@H](N)[C@H]3O[C@H]3O[C@H](CN)[C@@H](O)[C@H](O)[C@H]3N)O[C@@H]2CO)[C@H](N)[C@@H](O)[C@@H]1O | 0.217 | 0.718
24 | Cc1noc(NS(=O)(=O)c2ccc(N)cc2)c1C | 0.025 | 0.437
25 | CS(=O)(=O)OCCCCOS(C)(=O)=O | 0.346 | 0.573
26 | CCCCCC(C)N (stereo not given) | 0.403 | 0.663
27 | COC(=O)C1=C(C)NC(C)=C(C(=O)OCCN2CCN(C(c3ccccc3)c3ccccc3)CC2)C1c1cccc([N+](=O)[O-])c1 (stereo not given) | 0.002 | 0.944
28 | NNCCc1ccccc1 | 0.153 | 0.707
29 | NS(=O)(=O)Cc1noc2ccccc12 [Zonisamide] | 0.595 | 0.893
30 | Oc1ccc(OCc2ccccc2)cc1 | 0.0954 | 0.522
31 | CCN(CC)CC#CCOC(=O)C(O)(c1ccccc1)C1CCCCC1 (stereo not given) | 0.0426 | 0.796
32 | CCCCC(CC)COC(=O)C=Cc1ccc(OC)cc1 (stereo not given) | 0.289 | 0.473
33 | CC(=O)O[C@@]12CO[C@@H]1C[C@H](O)[C@@]1(C)C(=O)[C@H](O)C3=C(C)[C@@H](OC(=O)[C@H](O)[C@@H](NC(=O)OC(C)(C)C)c4ccccc4)C[C@@](O)([C@@H](OC(=O)c4ccccc4)[C@H]21)C3(C)C [Docetaxel (Taxotere)] | 0.11 | 0.768
34 | CN1CCC(=C2c3ccccc3CCc3cccnc32)CC1 | 0.396 | 0.798
35 | O=C1c2cccc3c2[C@H](CCC3)CN1[C@@H]1CN2CCC1CC2 [Palonosetron HCl] | 0.203 | 0.709

Source: the supplement of paper PMC7695840
